Experimental findings from PubChem BioAssay (EPA / NIEHS) are described below.

Test [1] has as its target human Thyroid Receptor alpha (THRa1), THRA (gene 7067) (UniProt P10827). Kind of test: ATG_THRa1_TRANS: Attagene TRANS-FACTORIAL HepG2 Assay for human Thyroid Receptor alpha (THRa1) (AID 2283014; active = hit-call score of the fitted dose curve at least 0.9, where 1 is the maximum). In a few lines: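 Measured here is mRNA from a GAL4-UAS reporter in transfected HepG2 cells carrying a Gal4-fused receptor, 24 h post-dose. DMSO served as negative control and baseline.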

Read-out in test [2]: E-selectin (Homo sapiens) (UniProt P16581)
Kind of test: BSK_3C_Eselectin: BioMAP Diversity Plus: 3C Assay for Eselectin Biomarker Activity (AID 2283015).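 For outcome: cell surface E-selectin protein quantified by ELISA 24 h after dosing.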 The conditions noted are these: primary human endothelial cells (HUVEC); actives raise or lower the signal. The gist of the method:
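Endpoint derived by bidirectional fitting against DMSO vehicle; signal is ELISA-detected E-selectin from primary HUVEC at 24 h post-dosing, with parallel SRB staining (0.1% SRB, 560 nm) flagging cytotoxicity.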

Read-out in test [3]: Interleukin-1 alpha (IL1a), IL1A (gene 3552)
Kind of test: BSK_BE3C_IL1a: BioMAP Diversity Plus: BE3C Assay for Interleukin-1 alpha (IL1a) Biomarker Activity (AID 2283016). The conditions noted are these: primary human bronchial epithelial cells; actives raise or lower the signal. The gist of the method: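 Cultures of primary human bronchial epithelial cells receive test chemical. After 24 h, IL-1a is quantified by ELISA, while parallel wells are fixed in TCA and SRB-stained for total protein. Changes in either direction are fitted relative to DMSO.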

Read-out in test [4]: Monocyte Chemoattractant Protein-1 (MCP1), CCL2 (gene 6347)
Kind of test: BSK_3C_MCP1: BioMAP Diversity Plus: 3C Assay for Monocyte Chemoattractant Protein-1 (MCP1) Biomarker Activity (AID 2283017). Particulars: primary human endothelial cells (HUVEC); actives raise or lower the signal. The gist of the method: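 Using human vascular primary endothelium, researchers measured MCP-1 by ELISA 24 h after treatment, with DMSO serving as negative control for bidirectional fitting.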

Read-out in test [5]: Monocyte Chemoattractant Protein-1 (MCP1), CCL2 (gene 6347)
Kind of test: BSK_4H_MCP1: BioMAP Diversity Plus: 4H Assay for Monocyte Chemoattractant Protein-1 (MCP1) Biomarker Activity (AID 2283018). The conditions noted are these: primary human endothelial cells (HUVEC); actives raise or lower the signal. In a few lines:
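Readout: MCP-1 ELISA on compound-treated HUVEC, sampled 24 h post-dosing. Baseline and negative control DMSO; bidirectional fit. Overt toxicity checked alongside by sulforhodamine B protein staining at time of biomarker measurement.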

Read-out in test [6]: Human Leukocyte Antigen - DR isotype (HLADR), HLA-DRA (gene 3122)
Kind of test: BSK_3C_HLADR: BioMAP Diversity Plus: 3C Assay for Human Leukocyte Antigen - DR isotype (HLADR) Biomarker Activity (AID 2283019).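 For outcome: ELISA of cell-surface HLA-DR on HUVEC 24 h after dosing.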 Particulars: primary human endothelial cells (HUVEC); actives raise or lower the signal. The gist of the method: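 Compound added to primary HUVEC cultures, 24 h incubation, then HLA-DR determined by ELISA; endpoint derived by bidirectional fitting relative to DMSO negative control.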

Read-out in test [7]: Interleukin-8 (IL8), CXCL8 (gene 3576)
Kind of test: BSK_3C_IL8: BioMAP Diversity Plus: 3C Assay for Interleukin-8 (IL8) Biomarker Activity (AID 2283020). The conditions noted are these: primary human endothelial cells (HUVEC); actives raise or lower the signal. In a few lines: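 Human vascular endothelial cells (umbilical vein) in the 3C system; IL-8 level detected by ELISA at 24 h post-dose, with DMSO as baseline.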

Read-out in test [8]: Monokine induced gamma interferon (MIG), CXCL9 (gene 4283)
Kind of test: BSK_3C_MIG: BioMAP Diversity Plus: 3C Assay for Monokine induced gamma interferon (MIG) Biomarker Activity (AID 2283021).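 For AC50: MIG protein level measured by immunoassay in the treated endothelial cultures.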 Particulars: primary human endothelial cells (HUVEC); actives raise or lower the signal. The gist of the method:
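After 24 h of treatment, human umbilical vein endothelial cultures (3C system) had their MIG biomarker level determined by ELISA, with DMSO serving as negative control.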

Test [9] is described as follows: BSK_3C_SRB: Viability Assessment in the BioMAP Diversity Plus: 3C Assay (AID 2283023).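 Note: cells read 24 h after compound dosing; fitted both ways against DMSO so a hit may be signal rise or drop.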 Particulars: primary human endothelial cells (HUVEC). In a few lines:
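Overt cytotoxicity is gauged in parallel confluent HUVEC cultures by SRB total-protein staining at the time of biomarker measurement, 24 h after dosing. Gain or loss of signal is fitted versus DMSO.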

Read-out in test [10]: Matrix Metallopeptidase 1 (MMP1), MMP1 (gene 4312)
Kind of test: BSK_BE3C_MMP1: BioMAP Diversity Plus: BE3C Assay for Matrix Metallopeptidase 1 (MMP1) Biomarker Activity (AID 2283024). The conditions noted are these: primary human bronchial epithelial cells; actives raise or lower the signal. In a few lines:
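Dose cells, wait 24 h, run MMP1 ELISA; cells are human bronchial epithelial primaries. Both increases and decreases relative to DMSO counted.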

Read-out in test [11]: Pselectin, SELP (gene 6403)
Kind of test: BSK_4H_Pselectin: BioMAP Diversity Plus: 4H Assay for Pselectin Biomarker Activity (AID 2283026). The conditions noted are these: primary human endothelial cells (HUVEC); actives raise or lower the signal. In a few lines: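 Human vascular endothelium from umbilical vein; P-selectin measured by ELISA at 24 h post-dose, with cytotoxicity checked by sulforhodamine B total-protein staining in parallel cultures (0.1% SRB after 10% TCA fixation, read at 560 nm).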

Test [12] can be described thus: BSK_BE3C_SRB: Viability Assessment in the BioMAP Diversity Plus: BE3C Assay (AID 2283028).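 Note: measured 24 h after chemical dosing.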 Particulars: primary human bronchial epithelial cells. The gist of the method: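 SRB total-protein staining (0.1%, after TCA fixation) of chemically dosed human bronchial epithelial primary cells at 24 h; DMSO serves as the negative control for bidirectional curve fitting.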

Read-out in test [13]: Thrombomodulin, THBD (gene 7056)
Kind of test: BSK_3C_Thrombomodulin: BioMAP Diversity Plus: 3C Assay for Thrombomodulin Biomarker Activity (AID 2283029). Particulars: primary human endothelial cells (HUVEC); actives raise or lower the signal. The gist of the method: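 Thrombomodulin ELISA, human primary HUVEC, 24 h post-dose; data fitted in both directions relative to DMSO.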

Read-out in test [14]: Urokinase-type plasminogen activator receptor (uPAR), PLAUR (gene 5329)
Kind of test: BSK_4H_uPAR: BioMAP Diversity Plus: 4H Assay for Urokinase-type plasminogen activator receptor (uPAR) Biomarker Activity (AID 2283030). The conditions noted are these: primary human endothelial cells (HUVEC); actives raise or lower the signal. The gist of the method:
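Endpoint derived via bidirectional curve fitting against DMSO baseline; readout was ELISA detection of uPAR on umbilical vein endothelial cells at 24 h post-treatment, with SRB-stained parallel cultures assessing cytotoxicity.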

Test [15] concerns the target Retinoic acid receptor RXR-alpha (Homo sapiens) (UniProt P19793). Kind of test: ATG_RXRa_TRANS: Attagene TRANS-FACTORIAL HepG2 Assay for human Retinoid X Receptor alpha (RXRa) (AID 2283012; active = hit-call score of the fitted dose curve at least 0.9, where 1 is the maximum). The gist of the method:
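Cells (HepG2) carried transiently transfected GAL4-responsive reporter units. Following a 24 h chemical incubation, reporter mRNA induction was read via RT-PCR fragment analysis; DMSO served as negative control and baseline.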

In test [16] the target is human Vitamin D Receptor (VDR), VDR (gene 7421) (UniProt P11473). Kind of test: ATG_VDR_TRANS: Attagene TRANS-FACTORIAL HepG2 Assay for human Vitamin D Receptor (VDR) (AID 2283022; active = hit-call score of the fitted dose curve at least 0.9, where 1 is the maximum). The gist of the method:
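Multiplexed TRANS reporter in HepG2; 24 h treatment; reporter mRNA by RT-PCR plus capillary electrophoresis; upregulation scored relative to DMSO.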

Test [17] addresses human Retinoid X Receptor beta (RXRb), RXRB (gene 6257) (UniProt P28702). Kind of test: ATG_RXRb_TRANS: Attagene TRANS-FACTORIAL HepG2 Assay for human Retinoid X Receptor beta (RXRb) (AID 2283013; active = hit-call score of the fitted dose curve at least 0.9, where 1 is the maximum). The gist of the method: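 Multiplexed TRANS reporter assay in HepG2; 24 h dosing; reporter mRNA by RT-PCR/CE fluorescence; gain-of-signal relative to DMSO.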
A short description of test [18]: BSK_4H_SRB: Viability Assessment in the BioMAP Diversity Plus: 4H Assay (AID 2283027).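 For AC50: curves fitted both ways versus DMSO so AC50 may be loss or gain.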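 Note: cells exposed to compound for 24 h before staining.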 Particulars: primary human endothelial cells (HUVEC). In a few lines: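 Human umbilical vein endothelial cells were dosed with chemical and, after 24 h, fixed with 10% TCA, stained with 0.1% sulforhodamine B, and read at 560 nm to give total protein as a cytotoxicity measure. Bidirectional fitting relative to DMSO control.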

The nature of test [19]: BSK_3C_Vis: BioMAP Diversity Plus: 3C Assay for Morphology Visualization (AID 2283025).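 Note: fitted both ways so gain or loss versus DMSO counts.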 Particulars: primary human endothelial cells (HUVEC). In a few lines:
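Endothelial cells from human umbilical vein were treated with test chemicals for 24 h and inspected by light microscopy for changes in cell conformation.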

Several values for one entry are separate records, joined by “and”; a condition that tells them apart may be missing. Identical values can stand only once. Records with an inconclusive call do not appear. A structure can be active in one record and inactive in another. Activity calls are given as the source filed them. Rule for the calls, unless noted: active = hit-call score of the fitted dose curve at least 0.9, where 1 is the maximum; inactive = score below 0.9.

Chain of E-selectin (Homo sapiens) (P16581 whole entry, looked up): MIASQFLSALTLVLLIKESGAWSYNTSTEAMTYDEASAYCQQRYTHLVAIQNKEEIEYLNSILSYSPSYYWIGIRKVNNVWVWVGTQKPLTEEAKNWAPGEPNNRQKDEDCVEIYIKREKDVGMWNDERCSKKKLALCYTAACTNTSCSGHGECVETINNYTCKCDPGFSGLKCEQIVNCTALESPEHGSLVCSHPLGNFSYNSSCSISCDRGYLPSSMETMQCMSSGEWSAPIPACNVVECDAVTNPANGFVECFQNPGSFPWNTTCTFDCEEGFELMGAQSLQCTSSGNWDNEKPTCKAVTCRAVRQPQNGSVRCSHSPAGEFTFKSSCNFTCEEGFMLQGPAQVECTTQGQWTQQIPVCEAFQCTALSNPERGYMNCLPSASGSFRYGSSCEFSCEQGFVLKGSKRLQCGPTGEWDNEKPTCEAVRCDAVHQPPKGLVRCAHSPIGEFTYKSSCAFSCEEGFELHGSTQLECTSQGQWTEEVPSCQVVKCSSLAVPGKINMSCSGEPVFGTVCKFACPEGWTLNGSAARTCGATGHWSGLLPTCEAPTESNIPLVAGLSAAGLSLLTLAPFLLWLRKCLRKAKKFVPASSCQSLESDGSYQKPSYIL
Chain of human Thyroid Receptor alpha (THRa1), THRA (gene 7067) (P10827 whole entry, looked up, the tested form may be a part): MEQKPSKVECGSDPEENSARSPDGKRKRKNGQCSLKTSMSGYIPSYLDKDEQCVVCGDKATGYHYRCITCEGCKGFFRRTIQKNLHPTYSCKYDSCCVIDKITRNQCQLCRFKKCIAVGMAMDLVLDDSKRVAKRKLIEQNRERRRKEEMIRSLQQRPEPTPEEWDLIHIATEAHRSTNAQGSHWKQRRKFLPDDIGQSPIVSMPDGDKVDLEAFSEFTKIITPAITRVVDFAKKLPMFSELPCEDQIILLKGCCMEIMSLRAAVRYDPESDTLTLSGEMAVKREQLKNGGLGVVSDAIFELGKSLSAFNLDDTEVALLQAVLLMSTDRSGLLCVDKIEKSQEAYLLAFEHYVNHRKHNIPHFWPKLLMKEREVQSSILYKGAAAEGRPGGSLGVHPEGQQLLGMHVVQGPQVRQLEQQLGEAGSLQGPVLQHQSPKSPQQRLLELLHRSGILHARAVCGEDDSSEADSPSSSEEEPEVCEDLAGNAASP
Chain of human Vitamin D Receptor (VDR), VDR (gene 7421) (P11473 whole entry, looked up): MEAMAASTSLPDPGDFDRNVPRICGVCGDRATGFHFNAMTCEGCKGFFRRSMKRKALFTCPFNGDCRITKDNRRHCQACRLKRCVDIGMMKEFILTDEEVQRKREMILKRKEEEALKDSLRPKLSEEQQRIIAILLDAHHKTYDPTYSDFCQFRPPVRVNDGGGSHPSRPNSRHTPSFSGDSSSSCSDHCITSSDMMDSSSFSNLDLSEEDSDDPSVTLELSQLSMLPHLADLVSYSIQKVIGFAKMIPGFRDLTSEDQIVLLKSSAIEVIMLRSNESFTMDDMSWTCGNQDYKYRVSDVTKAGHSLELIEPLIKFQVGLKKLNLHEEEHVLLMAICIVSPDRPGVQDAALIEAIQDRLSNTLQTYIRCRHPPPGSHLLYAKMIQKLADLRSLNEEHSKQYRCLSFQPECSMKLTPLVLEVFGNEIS
Chain of human Retinoid X Receptor beta (RXRb), RXRB (gene 6257) (P28702 whole entry, looked up): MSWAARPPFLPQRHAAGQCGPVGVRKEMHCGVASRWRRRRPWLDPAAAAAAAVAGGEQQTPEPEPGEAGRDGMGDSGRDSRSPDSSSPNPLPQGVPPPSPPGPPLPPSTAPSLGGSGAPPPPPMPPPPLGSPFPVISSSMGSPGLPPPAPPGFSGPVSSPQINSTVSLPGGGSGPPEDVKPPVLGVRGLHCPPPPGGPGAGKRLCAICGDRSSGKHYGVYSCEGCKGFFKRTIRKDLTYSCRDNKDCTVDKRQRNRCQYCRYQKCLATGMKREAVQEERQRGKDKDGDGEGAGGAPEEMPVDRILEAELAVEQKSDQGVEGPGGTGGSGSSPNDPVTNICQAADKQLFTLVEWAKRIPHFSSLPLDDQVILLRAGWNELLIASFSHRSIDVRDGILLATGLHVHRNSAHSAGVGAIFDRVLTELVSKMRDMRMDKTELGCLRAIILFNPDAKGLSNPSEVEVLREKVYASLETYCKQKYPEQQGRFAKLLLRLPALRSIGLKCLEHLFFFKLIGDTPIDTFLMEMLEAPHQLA
Chain of Retinoic acid receptor RXR-alpha (Homo sapiens) (P19793 whole entry, looked up, the tested form may be a part): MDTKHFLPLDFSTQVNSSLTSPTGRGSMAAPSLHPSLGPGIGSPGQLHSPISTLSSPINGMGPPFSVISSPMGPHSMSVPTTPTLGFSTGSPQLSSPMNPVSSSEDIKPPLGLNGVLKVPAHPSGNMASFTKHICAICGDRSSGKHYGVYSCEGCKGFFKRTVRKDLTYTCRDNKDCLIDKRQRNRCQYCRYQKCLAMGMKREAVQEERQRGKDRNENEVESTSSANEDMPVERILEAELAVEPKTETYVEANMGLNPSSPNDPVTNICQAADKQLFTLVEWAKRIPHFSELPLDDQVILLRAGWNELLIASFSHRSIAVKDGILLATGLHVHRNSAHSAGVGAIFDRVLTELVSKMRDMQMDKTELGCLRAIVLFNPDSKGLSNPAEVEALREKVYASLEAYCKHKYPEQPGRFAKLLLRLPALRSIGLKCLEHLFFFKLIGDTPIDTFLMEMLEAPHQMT

For `CCCCCCCCCCOC(=O)c1ccccc1C(=O)OCCCCCCCC`, in test [1], the compound was called inactive.

As to `C=C(F)C(=O)OC(C(F)(F)F)C(F)(F)F`, the result in [2], in test [3], in test [4], in [5], in test [6] and in test [7] was inactive. The outcome in [8], in test [9], in [10], in test [11], in test [12] and in [13] was inactive. The result in test [14] was inactive.

As for `CCCc1ccc(N)cc1`, the outcome in test [15] and in test [16] was inactive.

`CCCCCCOC(C)=O`: the compound was classed as inactive in test [16].

With `CCC(C)(C)C1CCC(OC)CC1` (configuration not stated), in test [1], the outcome was inactive.

With `CC/C=C\CCOC(=O)C(C)C`, the outcome in [1] was inactive.

Take `C=C(C)C(=O)OCCC(C)OC(=O)C(=C)C` (configuration not stated): in [17], the compound was classed as inactive.

In general, AC50 refers to the concentration at which the activity in the assay is half-maximal. With `OCC(F)(OC(F)(F)C(F)(OC(F)(F)C(F)(F)C(F)(F)F)C(F)(F)F)C(F)(F)F` (configuration not stated), the AC50 was 3.09 µM (active) and 3.33 µM (active) in test [2]; 4.24 µM (active) in [4]; 3.33 µM (active) in [5]; 2.65 µM (active) and 4.85 µM (active) in test [6]; 6.2 µM (active) in test [7]; 3.71 µM (active) in test [8]. For the same compound, the AC50 was 4.48 µM (active) and 3.3 µM (active) in [9]; 2.54 µM (active) in [10]; 4.38 µM (active) in test [11]; 5.19 µM (active) and 3.7 µM (active) in test [18]; 4.76 µM (active) and 2.31 µM (active) in [13]. Besides, the outcome in test [3], in test [4], in [5], in [7], in [8] and in test [10] was inactive. The outcome in [11], in test [12] and in test [14] was inactive.

Take `CN(C)C`: the compound was classed as inactive in test [16].

On to `CC(C)Cc1ccc(C(C)C(=O)O)cc1` (configuration not stated), for which the compound was called inactive in [17], in test [1], in [2], in test [3], in test [4] and in test [5]. Also, the outcome in test [6], in [8], in test [9], in test [10], in [19] and in test [11] was inactive. Further, the result in [12], in [13] and in test [14] was inactive. For the same compound, the AC50 in test [7] was 0.0158 µM (active).

Turning to `O=C(O)C(F)(F)OC(F)(F)C(F)(F)OC(F)(F)C(F)(F)C(F)(F)C(F)(F)F`, the outcome in test [2], in [4], in test [5], in test [6], in test [7] and in test [8] was inactive. Besides, the outcome in [9], in [11], in test [18], in test [12], in [13] and in test [14] was inactive. The AC50 in test [3] is 50.4 µM (active) and 55.2 µM (active); in test [9], 46 µM (active); in test [10], 19.9 µM (active) and 21.3 µM (active).

For `CC(C)COC(=O)c1ccccc1`, the compound was classed as inactive in [1] and in [16].

Take `CC(=O)c1cccnc1`: the compound was classed as inactive in test [1] and in test [16].

For the compound `CC1=CC[C@@H](C(C)(C)O)CC1`, the call in test [1] and in [16] was inactive.

Take `O=C(O)C(F)(F)C(F)(F)C(F)(F)C(F)(F)C(F)(F)C(F)(F)C(F)(F)C(F)F`: the outcome in test [2], in [3], in test [4], in test [5], in test [6] and in [7] was inactive. For the same compound, the outcome in test [8], in test [9], in [11], in [12], in test [13] and in test [14] was inactive. The concentration at half-maximal activity (AC50) in test [10] is 11.5 µM (active) and 35.9 µM (active); in [11] it was 19.5 µM (active).
